In the supplement of paper PMC10849652:
Of roughly 7,900 targets only a part is listed; those with a hit were picked by preference. About 0.6% of all pairs of compound and target were hits. Values without a mark were called inactive.

Tests used:
Assay in all cases: log2 fold change, soluble protein after heating vs DMSO (PISA); higher = thermal stabilisation; K562 cells, 10 uM, 30 min; active = over 0.2 and 3.5 SD of the protein, either way, in both replicates (recomputed)
[1] = compound: C#Cc1cccc(Nc2ncnc3cc(OCCOC)c(OCCOC)cc23)c1 [erlotinib]
Outline: (§1)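 K562 cells at 2×10^6 cells/mL were treated for 30 min with 10 μM compound, and aliquots were heated for 3 min over 48°C-58°C before pooling. Extraction used PBS with 0.5% NP-40 at 4°C, and soluble protein was the supernatant after 21,000xg for 90 min, measured by TMTpro 16plex LC-MS/MS with channel sums equalised. Thermal stability values, relative to control samples and from duplicates, are log2 fold changes.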

[2] = compound: C/C(=N\NC(=O)C1=CC(=CC=C1)S(=O)(=O)N2CCOCC2)/C3=C(C=CC(=C3)Cl)O
Outline: as §1

[3] = compound: C1=CC(=C(C=C1Cl)C2=NC3=NC=CN=C3C(=N2)NC4=CC=NC=C4)F
Outline: as §1

[4] = compound: C1=CC(=CC=C1C2=NC3=C(N2)C=C(C=C3)C(=O)N)OC4=CC=C(C=C4)Cl
Outline: as §1

[5] = compound: C1=CC2=C(C=CC(=C2)/C=C\3/C(=O)NC(=NCC4=CC=CS4)S3)N=C1
Outline: as §1

[6] = compound: C1=CC2=NC=CN=C2C=C1/C=C/3\C(=O)NC(=O)S3
Outline: as §1

[7] = compound: C1=CC=C2C(=C1)C3=NNC4=CC=CC(=C43)C2=O
Outline: as §1

[8] = compound: C1CCN(C1)C(=O)NC2=CC=CC(=C2)NC3=NC=C(C(=N3)NCCC4=CN=CN4)Br
Outline: as §1

[9] = compound: C1CN(CCC1(CC2=CC=C(C=C2)Cl)N)C3=NC=NC4=C3C=CN4
Outline: as §1

[10] = compound: C1=CC=C(C=C1)C2=NC(=C(N2)C3=CC=NC=C3)C4=CC(=C(C=C4)Cl)O
Outline: as §1

Chain of UniProt Q8IX18 (Q8IX18 whole entry, looked up): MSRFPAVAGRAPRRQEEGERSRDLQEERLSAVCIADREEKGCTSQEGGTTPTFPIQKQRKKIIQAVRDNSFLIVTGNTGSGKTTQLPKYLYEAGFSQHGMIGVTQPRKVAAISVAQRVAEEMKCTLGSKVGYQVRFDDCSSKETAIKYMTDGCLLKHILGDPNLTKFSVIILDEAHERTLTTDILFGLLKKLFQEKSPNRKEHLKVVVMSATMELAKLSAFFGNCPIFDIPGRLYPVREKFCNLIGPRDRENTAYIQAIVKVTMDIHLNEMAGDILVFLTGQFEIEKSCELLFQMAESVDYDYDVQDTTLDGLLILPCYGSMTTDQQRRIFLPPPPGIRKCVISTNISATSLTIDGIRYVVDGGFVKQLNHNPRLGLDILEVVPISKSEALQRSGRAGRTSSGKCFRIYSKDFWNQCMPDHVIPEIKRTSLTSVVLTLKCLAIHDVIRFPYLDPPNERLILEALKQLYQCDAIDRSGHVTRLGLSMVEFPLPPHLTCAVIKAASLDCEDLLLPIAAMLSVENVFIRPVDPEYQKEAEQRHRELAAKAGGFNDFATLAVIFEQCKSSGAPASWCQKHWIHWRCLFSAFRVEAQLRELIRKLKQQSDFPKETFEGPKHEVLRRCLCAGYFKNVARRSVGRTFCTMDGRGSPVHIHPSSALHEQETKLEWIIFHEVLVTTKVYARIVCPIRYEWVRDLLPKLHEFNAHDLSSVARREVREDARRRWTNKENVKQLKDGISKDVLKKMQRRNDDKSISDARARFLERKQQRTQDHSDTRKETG
Chain of UniProt Q96KC8 (Q96KC8 whole entry, looked up): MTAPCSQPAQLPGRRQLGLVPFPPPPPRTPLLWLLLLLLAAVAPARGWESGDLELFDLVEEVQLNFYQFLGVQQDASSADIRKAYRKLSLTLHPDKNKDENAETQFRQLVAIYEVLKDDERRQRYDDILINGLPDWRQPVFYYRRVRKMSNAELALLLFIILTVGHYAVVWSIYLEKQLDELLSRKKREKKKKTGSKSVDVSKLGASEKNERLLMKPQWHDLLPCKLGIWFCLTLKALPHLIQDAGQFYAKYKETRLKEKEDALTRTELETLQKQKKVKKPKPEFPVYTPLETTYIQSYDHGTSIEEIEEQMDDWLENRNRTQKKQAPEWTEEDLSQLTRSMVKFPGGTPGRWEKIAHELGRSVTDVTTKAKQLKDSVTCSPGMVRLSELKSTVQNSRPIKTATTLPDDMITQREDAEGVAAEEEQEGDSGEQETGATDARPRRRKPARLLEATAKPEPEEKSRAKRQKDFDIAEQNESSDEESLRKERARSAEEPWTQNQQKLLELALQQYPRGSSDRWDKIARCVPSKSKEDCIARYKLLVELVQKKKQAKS
Chain of UniProt Q07973 (Q07973 whole entry, looked up): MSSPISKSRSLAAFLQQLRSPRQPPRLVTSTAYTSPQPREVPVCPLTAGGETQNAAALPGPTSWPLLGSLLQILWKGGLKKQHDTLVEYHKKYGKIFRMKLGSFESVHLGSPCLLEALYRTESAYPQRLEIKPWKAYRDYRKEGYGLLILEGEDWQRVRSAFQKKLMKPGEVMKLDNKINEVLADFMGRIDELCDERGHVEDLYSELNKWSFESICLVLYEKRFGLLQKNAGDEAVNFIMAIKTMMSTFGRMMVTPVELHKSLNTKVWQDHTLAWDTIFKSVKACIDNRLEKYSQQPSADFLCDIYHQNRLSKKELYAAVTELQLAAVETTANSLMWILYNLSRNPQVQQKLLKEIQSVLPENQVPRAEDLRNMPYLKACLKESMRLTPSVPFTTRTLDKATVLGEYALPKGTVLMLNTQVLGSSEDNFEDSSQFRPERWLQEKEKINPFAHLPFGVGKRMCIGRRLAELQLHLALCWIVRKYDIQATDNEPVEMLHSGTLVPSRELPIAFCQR
Chain of UniProt Q9UER7 (Q9UER7 whole entry, looked up): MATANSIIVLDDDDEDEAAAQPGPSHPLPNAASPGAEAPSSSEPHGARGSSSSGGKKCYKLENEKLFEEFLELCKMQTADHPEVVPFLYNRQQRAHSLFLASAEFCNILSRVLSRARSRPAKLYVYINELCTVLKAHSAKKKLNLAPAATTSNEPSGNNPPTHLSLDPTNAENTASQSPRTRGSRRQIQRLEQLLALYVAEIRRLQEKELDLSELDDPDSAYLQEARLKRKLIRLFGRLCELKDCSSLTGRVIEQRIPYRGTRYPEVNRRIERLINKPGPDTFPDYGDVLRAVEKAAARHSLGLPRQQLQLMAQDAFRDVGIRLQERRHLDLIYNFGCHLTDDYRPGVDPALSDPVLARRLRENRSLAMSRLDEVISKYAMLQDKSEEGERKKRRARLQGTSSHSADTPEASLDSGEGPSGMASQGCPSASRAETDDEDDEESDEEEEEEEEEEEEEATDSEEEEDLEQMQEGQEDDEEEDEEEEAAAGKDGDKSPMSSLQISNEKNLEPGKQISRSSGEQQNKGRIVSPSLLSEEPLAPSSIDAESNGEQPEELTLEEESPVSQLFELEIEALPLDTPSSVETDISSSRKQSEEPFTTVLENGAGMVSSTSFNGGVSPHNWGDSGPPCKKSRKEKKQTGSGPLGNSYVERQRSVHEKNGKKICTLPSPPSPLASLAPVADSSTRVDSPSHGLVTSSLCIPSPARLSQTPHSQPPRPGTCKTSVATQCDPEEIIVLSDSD
Chain of UniProt Q15075 (Q15075 whole entry, looked up): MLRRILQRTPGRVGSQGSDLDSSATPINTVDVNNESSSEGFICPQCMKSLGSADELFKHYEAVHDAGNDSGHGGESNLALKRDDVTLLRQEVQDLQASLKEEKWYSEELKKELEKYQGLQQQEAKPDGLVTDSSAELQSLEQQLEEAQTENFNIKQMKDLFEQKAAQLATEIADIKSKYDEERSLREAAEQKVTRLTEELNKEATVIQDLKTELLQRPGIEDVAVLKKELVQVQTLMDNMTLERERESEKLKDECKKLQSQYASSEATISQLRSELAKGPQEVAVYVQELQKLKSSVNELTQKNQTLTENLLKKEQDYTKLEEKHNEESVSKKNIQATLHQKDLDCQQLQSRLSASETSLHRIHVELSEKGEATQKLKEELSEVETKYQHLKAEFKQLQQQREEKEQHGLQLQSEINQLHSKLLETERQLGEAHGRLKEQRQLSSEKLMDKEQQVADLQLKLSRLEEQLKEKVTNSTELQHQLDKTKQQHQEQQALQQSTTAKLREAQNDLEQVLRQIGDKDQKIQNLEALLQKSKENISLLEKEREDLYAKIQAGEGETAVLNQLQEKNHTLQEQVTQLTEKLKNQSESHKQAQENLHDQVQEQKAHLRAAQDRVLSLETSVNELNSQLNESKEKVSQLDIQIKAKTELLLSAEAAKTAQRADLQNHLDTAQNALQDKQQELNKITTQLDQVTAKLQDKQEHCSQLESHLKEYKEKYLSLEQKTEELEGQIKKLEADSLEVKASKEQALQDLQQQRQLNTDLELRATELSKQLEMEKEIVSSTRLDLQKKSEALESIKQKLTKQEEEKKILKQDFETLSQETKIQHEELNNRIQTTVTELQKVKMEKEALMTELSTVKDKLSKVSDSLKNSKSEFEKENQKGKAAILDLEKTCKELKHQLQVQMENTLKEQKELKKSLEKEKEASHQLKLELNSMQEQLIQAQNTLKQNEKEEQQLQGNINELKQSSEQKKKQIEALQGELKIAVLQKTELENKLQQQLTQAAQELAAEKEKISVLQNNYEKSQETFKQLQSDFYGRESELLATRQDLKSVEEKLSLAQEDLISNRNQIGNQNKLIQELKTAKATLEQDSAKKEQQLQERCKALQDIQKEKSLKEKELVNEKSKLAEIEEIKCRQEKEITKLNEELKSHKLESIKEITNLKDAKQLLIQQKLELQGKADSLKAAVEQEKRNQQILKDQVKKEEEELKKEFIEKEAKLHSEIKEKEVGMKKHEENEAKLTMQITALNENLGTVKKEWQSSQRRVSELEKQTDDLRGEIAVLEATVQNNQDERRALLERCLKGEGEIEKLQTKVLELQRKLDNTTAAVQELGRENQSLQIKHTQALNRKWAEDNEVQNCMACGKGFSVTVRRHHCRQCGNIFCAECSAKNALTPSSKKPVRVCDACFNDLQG
Chain of UniProt Q9H773 (Q9H773 whole entry, looked up): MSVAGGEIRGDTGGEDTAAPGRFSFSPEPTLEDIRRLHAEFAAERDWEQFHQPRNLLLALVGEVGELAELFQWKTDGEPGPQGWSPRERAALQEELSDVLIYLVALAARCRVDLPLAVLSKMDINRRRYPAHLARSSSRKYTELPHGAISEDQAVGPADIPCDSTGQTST
Chain of UniProt Q6P1L5 (Q6P1L5 whole entry, looked up): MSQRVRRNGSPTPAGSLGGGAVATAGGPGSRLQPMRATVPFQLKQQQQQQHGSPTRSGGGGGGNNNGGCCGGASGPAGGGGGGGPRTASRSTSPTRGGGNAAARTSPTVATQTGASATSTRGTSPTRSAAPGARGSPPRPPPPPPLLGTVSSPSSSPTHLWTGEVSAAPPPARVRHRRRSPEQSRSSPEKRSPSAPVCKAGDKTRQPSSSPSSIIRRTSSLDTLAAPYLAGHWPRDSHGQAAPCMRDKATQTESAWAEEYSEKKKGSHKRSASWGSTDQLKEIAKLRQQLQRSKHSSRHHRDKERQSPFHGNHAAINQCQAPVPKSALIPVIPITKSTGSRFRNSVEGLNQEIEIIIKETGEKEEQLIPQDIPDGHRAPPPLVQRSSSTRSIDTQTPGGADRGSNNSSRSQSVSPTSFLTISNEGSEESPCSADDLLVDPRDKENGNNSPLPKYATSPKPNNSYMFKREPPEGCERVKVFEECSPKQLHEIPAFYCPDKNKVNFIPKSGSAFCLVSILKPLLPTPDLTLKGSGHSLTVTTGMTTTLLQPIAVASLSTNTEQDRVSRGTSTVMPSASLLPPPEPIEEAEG
Chain of UniProt A1L3X0 (A1L3X0 whole entry, looked up): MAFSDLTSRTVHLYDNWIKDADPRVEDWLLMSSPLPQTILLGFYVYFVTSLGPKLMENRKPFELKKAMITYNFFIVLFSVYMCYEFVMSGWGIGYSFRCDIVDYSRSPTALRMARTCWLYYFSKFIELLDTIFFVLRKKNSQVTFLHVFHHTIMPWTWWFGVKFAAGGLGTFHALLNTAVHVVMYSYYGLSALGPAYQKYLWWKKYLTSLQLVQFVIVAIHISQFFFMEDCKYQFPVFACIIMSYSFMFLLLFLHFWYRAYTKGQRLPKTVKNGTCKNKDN

Target | log2 fold change [1] | log2 fold change [2] | log2 fold change [3] | log2 fold change [4] | log2 fold change [5] | log2 fold change [6] | log2 fold change [7] | log2 fold change [8] | log2 fold change [9] | log2 fold change [10]
EZH2 isoform 2 (UniProt Q15910) | -0.036 | 0.129 | 0.163 | 0.084 | 0.046 | 0.048 | 0.054 | -0.106 | -0.062 | –
DEGS1 (UniProt O15121) | -0.075 | 0.076 | -0.113 | 0.145 | 0.049 | -0.003 | -0.096 | -0.245 | 0.32 | –
EIF2AK3 (UniProt Q9NZJ5) | 0.056 | 0.022 | 0.091 | -0.222 | 0.421 | -0.311 | -0.016 | 0.148 | 0.075 | –
DDX27 (UniProt Q96GQ7) | 0.104 | -0.116 | -0.287 | 0.015 | 0.059 | – | 0.025 | -0.064 | -0.259 | -0.039
ELOVL1 (UniProt Q9BW60) | -0.022 | 0.019 | -0.01 | -0.059 | 0.036 | 0.011 | -0.11 | -0.124 | 0.014 | 0.069
FADS1, A0A0A0MR51 | 0.016 | -0.11 | -0.049 | -0.134 | 0.09 | 0.05 | -0.008 | -0.006 | 0.002 | 0.231 (active)
DAXX (UniProt Q9UER7) | 0.212 | -0.662 (active) | – | 0.037 | 0.072 | 0.012 | 0.009 | -0.148 | 0.224 | 0.055
EIF3J isoform 2 (UniProt O75822) | 0.094 | -0.093 | 0.029 | 0.005 | 0.14 | -0.042 | -0.138 | 0.143 | 0 | –
DHX40 (UniProt Q8IX18) | 0.019 | 0.05 | -0.008 | 0.071 | 0.044 | 0.092 | -0.034 | -0.071 | -0.038 | -0.046
CYB561A3 isoform 2 (UniProt Q8NBI2) | -0.021 | -0.016 | – | 0.02 | -0.005 | 0.114 | -0.034 | -0.01 | 0.069 | 0.043
EOGT (UniProt Q5NDL2) | -0.058 | -0.018 | -0.032 | 0.002 | -0.026 | -0.016 | 0.032 | 0.004 | 0.04 | -0.032
CTSB (UniProt P07858) | 0.021 | -0.037 | 0.026 | 0.003 | 0.038 | 0.016 | -0.017 | 0.007 | 0.04 | 0.009
DNAJB12 (UniProt Q9NXW2) | -0.039 | -0.001 | 0.003 | 0.102 | 0.004 | 0.032 | -0.064 | 0.044 | 0.033 | 0.006
CYP24A1 (UniProt Q07973) | -0.042 | -0.796 (active) | – | -0.072 | 0.015 | -0.13 | -0.057 | 0.179 | 0.046 | 0.091
ELF1 (UniProt P32519) | -0.016 | -0.052 | 0.068 | 0.028 | -0.003 | – | -0.091 | 0.013 | -0.092 | 0.082
DHRS1 (UniProt Q96LJ7) | -0.045 | 0.995 (active) | -0.02 | -0.105 | 0.353 | -0.034 | -0.163 | -0.163 | -0.021 | 0.813 (active)
DHPS (UniProt P49366) | 0 | -0.01 | 0.088 | -0.002 | -0.034 | 0.033 | -0.004 | -0.007 | 0.021 | 0.024
ELOVL7 (UniProt A1L3X0) | -0.008 | 0.062 | -0.065 | 0.009 | 0.182 | – | -0.162 | 0.078 | 0.065 | –
DCTPP1 (UniProt Q9H773) | 0.01 | -0.07 | 0.14 | -0.039 | -0.073 | 0.035 | 0.012 | -0.021 | -0.054 | 0.194
FAM117B (UniProt Q6P1L5) | 0.088 | 0.053 | -0.134 | 0.079 | 0.098 | – | 0.099 | 0.165 | 0.09 | 0.151
EEA1 (UniProt Q15075) | 0 | -0.016 | 0.046 | 0.003 | 0.01 | 0.046 | -0.031 | 0.009 | 0.05 | -0.046
DPYSL2 (UniProt Q16555) | -0.02 | -0.104 | 0.099 | 0.072 | 0.074 | 0.003 | 0.055 | -0.044 | 0.14 | –
CUX1 isoform 3 (UniProt P39880) | 0.013 | 0 | 0.034 | -0.015 | -0.008 | 0.11 | 0.01 | -0.003 | 0.092 | -0.074
ELAC1 (UniProt Q9H777) | 0.035 | -0.068 | 0.04 | -0.061 | 0.041 | – | -0.021 | – | – | –
DNAJC1 (UniProt Q96KC8) | 0.001 | 0.096 | 0.059 | 0.014 | 0.082 | 0.004 | -0.022 | -0.001 | 0.027 | -0.021
CWC27 (UniProt Q6UX04) | 0.084 | -0.023 | 0.055 | -0.049 | 0.021 | 0.02 | -0.102 | -0.086 | -0.053 | 0.041
DDX4 (UniProt Q9NQI0) | 0.576 | -0.071 | -0.23 | -0.056 | 0.006 | 0 | 0.006 | 0.053 | -0.273 | -0.305
ERLIN1 (UniProt O75477) | -0.081 | 0.013 | -0.097 | -0.001 | -0.015 | -0.011 | -0.047 | 0.008 | -0.124 | -0.006
